From PubChem
HCMV inh: qHTS Assay for inhibitors of the human cytomegalovirus (HCMV); HFF cells, HCMV-luciferase reporter, 72 h; hits give low values; activity change, negative = inhibition, % at 57.5 µM; 410,000 compounds, 4.5% hits; AID 1259415, 2018; in the data active means activity change below about -60%; inconclusive means no clear call, values can overlap the other calls; inactive means above about -39%; further: on the % scale 0 is the no-effect control and ±100 the full control effect
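Screen run at 2 compound doses on HFFs infected with reporter HCMV, MOI 1 PFU/cell. Luciferase activity from cell lysates at 72 h post infection gave inhibition relative to buffer-only and Salinomycin wells.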
Shiga toxin inh: A qHTS for Small Molecule Inhibitors of Shiga Toxin. inhibition, % at 38.7 µM. 290,000 compounds, 9.2% hits. Vero cells, Shiga toxin protein synthesis inhibition reporter; in the data active means inhibition mostly above about 28%, no sharp cut-off; inactive means mostly below about 43%; further: 0% is about no effect
CHX counter: Cycloheximide Counterscreen for Small Molecule Inhibitors of Shiga Toxin; cell reporter, cycloheximide protein synthesis inhibition counterscreen; 300,000 compounds, 12% hits; AID 2314, 2010; max response, %; in the data active means max response mostly above about 13%, no sharp cut-off; inactive means mostly below about 14%; further: read at 38.3 µM for the half of the compounds with a filed dose; 0% is about no effect
Pf growth 48h: Primary qHTS for delayed death inhibitors of the malarial parasite plastid, 48 hour incubation; AID 504832, 2011; Potency, µM (highest dose often 28.7 µM), for inactives: at the top dose activity change, negative = inhibition, most hits filed as inhibitors; 310,000 compounds, 5.9% hits; P. falciparum luciferase growth in erythrocytes, 48 h; further: potency means the concentration at half of the fitted maximal effect; on the % scale 0 is the no-effect control and ±100 the full control effect
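Here the parasites carry a stable luciferase gene and grow inside erythrocytes in Albumax-based RPMI medium with compound for one erythrocytic cycle. Activity is scored as loss of luminescent signal.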
Pf growth 96h: Primary qHTS for delayed death inhibitors of the malarial parasite plastid, 96 hour incubation; P. falciparum luciferase reporter growth, 96 h; Potency, µM (titrated, usually from 28.7 µM), without a hit: at the highest dose activity change, negative = inhibition, most hits filed as inhibitors; 320,000 compounds, 6.9% hits; AID 504834, 2011; further: potency means the concentration at half of the fitted maximal effect; on the % scale 0 is the no-effect control and ±100 the full control effect
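P. falciparum expressing integrated firefly luciferase grown in erythrocytes (2% hematocrit, 0.05% parasitemia final) with compounds for 96 hours at 37 C, 5% CO2. Growth inhibition read as loss of luminescence after adding luciferase detection reagent.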
* = called active by the depositor; i = inactive; u = inconclusive; x = no result given; ! = not active in a repeat. In the library only some 20% were active in any assay of this set; here they are far more common. Unless noted, the call rests on the fitted dose curve; in most records, active means well fitted inhibition curve with a large enough effect; inconclusive means small, poorly fitted or top-dose-only effect, or another doubt; inactive means no such curve, though single readings can be large or run the other way.

SMILES	HCMV inh	Shiga toxin inh	CHX counter	Pf growth 48h	Pf growth 96h
Cc1ccc(NC(=S)c2nc3ccccc3[nH]2)cc1	31	66*	72*	185%	67%
COc1cc(-c2ccccc2)nc(N)n1	71	77*	87*	x	3.3µM*
c1ccc(CCCc2nc(-c3cccnc3)no2)cc1	0	43*	19*	5%	u
CC(=O)Nc1cccc(-c2ccnc3c2CC(C(=O)Nc2cccc(N(C)C)c2)O3)c1 (centres undefined)	12	x	x	x	x
CCCCCNCC(=O)Nc1cccc(C(=O)Nc2cccc(C(F)(F)F)c2)c1	-29	6	-2	4.7µM*	3.3µM*
Brc1ccccc1-n1nnc(-c2cccnc2)n1	5	33	29*	39%	4%
CCOc1ccc2nc3sc(C(=O)N4CCOCC4)c(N)c3cc2c1	38	40	8	35%	21%
CCOC(=O)c1c(C)[nH]c(C)c1S(=O)(=O)N1CCCC(C(=O)Nc2ccc(OC)c(OC)c2)C1 (centres undefined)	10	x	x	x	x
CC(C)Cn1c(N)c(C(=O)CSc2ccc3c(c2)OCCO3)c(=O)n(C)c1=O	-94*	-10	1	4%	63%
COc1ccc(-n2ccnc(NCc3ccc(C)cc3)c2=O)cc1OC	0	x	x	x	x
O=C(Nc1cccc(S(=O)(=O)N2CCOCC2)c1)c1cccc(S(=O)(=O)N2CCCC2)c1	-12	x	x	u	u
CC(C)C(=O)Nc1ccc(C(=O)Nc2ccc(S(=O)(=O)N3CCOCC3)cc2)cc1	x	-8	-2	u	260%
O=C(c1cc2c(=O)oc3ccccc3c2s1)N1CCOCC1	57	-30	31*	26%	u
O=C(CSc1cccc[n+]1[O-])Nc1cc2c(cc1Cl)C(=O)c1ccccc1C2=O	241	82*	26*	116%	86%
O=C(N[C@@H]1C/C=C\C[C@H](CC(=O)N(CCO)Cc2ccccc2)C(=O)N[C@@H](Cc2ccccc2)COC1=O)OCC1c2ccccc2-c2ccccc21	-69*	x	x	x	x
CCN1CCC2(CC1)Oc1c(OC)cccc1C1CC(c3cccnc3)=NN12 (centres undefined)	-10	55*	44*	30%	42%
COc1cccc(NC(=O)c2cnc(SCC(=O)NCc3ccc4c(c3)OCO4)n(C)c2=O)c1	-26	x	x	14%	40%
CC(C)C(C)(C#N)NC(=O)CN1C(=O)NC2(CCCc3ccccc32)C1=O (centres undefined)	14	-30	-1	2%	31%
O=C(NC1CC1)C1CCN(C2CCN(C(=O)Cc3ccc4c(c3)OCO4)CC2)CC1	30	-7	-1	1%	12µM*
CC(=O)Nc1ccc(NC(=O)C(C)OC(=O)CCCN2C(=O)c3cccc4cccc(c34)C2=O)cc1 (centres undefined)	u	x	x	25%	9%
CCCCn1c(=O)c2oc3ccccc3c2n(CC(=O)Nc2cccc(Cl)c2C)c1=O	-25	x	x	x	x
Cc1cccc(N2C(=O)CSC23C(=O)N(CC(=O)NCc2ccccc2Cl)c2ccccc23)c1 (centres undefined)	9	x	x	x	x
COc1ccc2cc(N=Cc3nc(-c4ccc(C)cc4)oc3O)cnc2c1	-2	26	-6	19%	u
COC(=O)CN(C)C(=O)c1cccc(OC2CCN(S(=O)(=O)N(C)C)CC2)c1	51	2	3	4%	-10%
COc1ccc(NC(=O)c2ccc(C)cc2Cl)c([N+](=O)[O-])c1	34	i	37*	102%	3.7µM*
SMILES	HCMV inh	Shiga toxin inh	CHX counter	Pf growth 48h	Pf growth 96h
COC(=O)c1ccc(-c2ccco2)n1Cc1nc(-c2ccc(OC)c(OC)c2)oc1C	2	13	6	13µM*	x
COCCN1C=C2C(=O)C(C)(OC(=O)c3cccs3)C(=O)C=C2C=C1CCCC(=O)OC (centres undefined)	-12	2	-3	54%	u
CCOc1ccc(CCNC(=O)c2ccc(CSCc3ccccc3C)o2)cc1OCC	-10	x	x	x	x
CCCCC(=O)NC(NC(=S)N1CCOCC1)C(Cl)(Cl)Cl (centres undefined)	11	-31	-7	8.3µM*	x
C=CCSc1nc(=O)n2ccc(C)cc2n1	0	37	28*	11%	u
Cc1ccc(NC(=O)c2cc(S(=O)(=O)N3CCCCC3)c[nH]2)cc1C	16	-6	-2	-11%	u
COc1cccc(C(=O)Nc2ccc(-n3nncc3-c3ccc(Br)cc3)cc2)c1OC	18	x	x	x	x
NS(=O)(=O)c1ccc(NC(=S)NCc2ccccc2)cc1	23	-12	2	20%	u
Cc1ccc(C(=O)/C=C/c2ccc(F)cc2)o1	u	76*	60*	8%	u
O=CN1CCN(C(C(=O)NC2CCCCC2)c2ccc(Cl)cc2)CC1 (centres undefined)	-35	x	x	x	x
CC(C)C(=O)Nc1cccc(C(=O)Nc2ccc(S(=O)(=O)N3CCOCC3)cc2)c1	-21	-5	-2	-11%	10µM*
Cc1ccc(NC(=O)c2cc(-c3ccc(C)o3)nc3ccccc23)cc1	18	-3	-1	u	-32%
O=C(NCCOCCn1c(=O)oc2ccccc21)Nc1ccc(F)cc1	-4	x	x	x	x
CC(=O)Nc1cccc(C(=O)NNC(=O)c2ccc(-n3cnnn3)cc2)c1	-37	x	x	x	x
CN(CC(=O)Nc1ccccc1)CC(=O)Nc1ccccc1Cl	-16	31*	19*	35%	34%
Cc1cccc(OCCCC(=O)N2CCCc3ccccc32)c1C	u	10	28*	x	u
CCNC(=O)OCC12CC3CC(CC(C3)C1)C2	-17	-7	-1	-1%	336%
CCC(=O)c1ccc(O)cc1	-26	-7	0	5%	15µM*!
COC(=O)c1cc(OC)c(OC)cc1NC(=O)c1ccco1	-10	4	-3	-19%	-35%
N#CCCN(C(=S)NC(=O)C1CCCCC1)c1ccccc1F	10	x	x	x	x
COCCNc1nc(NCCN2CCNC2=O)c2sccc2n1	-12	x	x	x	x
COc1ccc(C(=O)/C=C/Nc2ccc(S(N)(=O)=O)cc2)cc1OC	32	32	14*	-8%	u
O=C(Cn1cccc1C(=O)c1ccccc1)NCc1ccc2c(c1)OCO2	22	52*	29*	u	97%
O=C(NCC[C@H]1CC[C@@H](NC(=O)C2CCOCC2)[C@@H](CO)O1)Nc1ccc(Cl)cc1	-22	x	x	x	x
Cc1cc(C)c(C)c(S(=O)(=O)N2CCC(C(=O)NCc3ccco3)CC2)c1C	6	x	x	u	u
